“And” between values parts separate entries of the source, which are not always exact repeats. Equal values may be shown once. The panel holds about 83,000 compounds, 20% with a hit somewhere; the sample as a whole holds those more often.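 Interpretation: 100, growth as untreated; towards 0, rising growth inhibition; 0, no net growth; 0 to -100, cell death. Compounds scoring below 10 were considered active.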 The source made the active and inactive calls.
Tests used:
Assay in all cases: NCI-60 one-dose screen, 48 h (100 = growth as untreated, 0 = no growth, -100 = all killed)
Settings in all cases: 10 µM unless noted
HCT-15 colon = test system: HCT-15 colon
HT29 colon = test system: HT29 colon
SNB-75 CNS = test system: SNB-75 CNS
SNB-19 CNS = test system: SNB-19 CNS
U251 CNS = test system: U251 CNS
PC-3 prostate = test system: PC-3 prostate
SK-MEL-5 melanoma = test system: SK-MEL-5 melanoma
UACC-62 melanoma = test system: UACC-62 melanoma
LOX IMVI melanoma = test system: LOX IMVI melanoma
SK-MEL-28 melanoma = test system: SK-MEL-28 melanoma

Measured: growth

CC(C)(C)OC(=O)N1C/C(=C\c2ccc(F)cc2)C(=O)/C(=C/c2ccc(F)cc2)C1
inactive: SNB-75 CNS 13.2%
active: HCT-15 colon -61% | HT29 colon -87.2% | SNB-19 CNS -89.6% | U251 CNS -100% | PC-3 prostate -31.1% | SK-MEL-5 melanoma -92.3% | UACC-62 melanoma -96.1% | LOX IMVI melanoma -100% | SK-MEL-28 melanoma -95.9%

CC(=O)Nc1cccc(-n2c(COc3ccc(I)cc3)nc3ccccc32)c1
inactive: HCT-15 colon 69.6% and 108% | HT29 colon 105% and 119% | SNB-75 CNS 57.8% and 93.3% | SNB-19 CNS 93.5% and 103% | U251 CNS 81.8% and 105% | PC-3 prostate 63.3% and 107% | SK-MEL-5 melanoma 74.1% and 104% | UACC-62 melanoma 61.4% and 97.8% | LOX IMVI melanoma 85.3% and 107% | SK-MEL-28 melanoma 107% and 116%

COC(=O)c1cc(C(=O)C(Br)Br)n2c1ccc1c3ccccc3ccc12
inactive: HCT-15 colon 34.2% | HT29 colon 63.1% | SNB-75 CNS 66.4% | SNB-19 CNS 58.6% | U251 CNS 44.3% | PC-3 prostate 56.3% | SK-MEL-5 melanoma 61.7% | UACC-62 melanoma 51.8% | LOX IMVI melanoma 41.4% | SK-MEL-28 melanoma 105%

O=C(CCl)Nc1ccc(C(=O)/C=C/c2cc3ccccc3nc2Cl)cc1
inactive: SNB-75 CNS 51.2% and 68% | PC-3 prostate 11.1% and 56.4%
-78.4% (active) and 62.4% (inactive): SK-MEL-5 melanoma
active: LOX IMVI melanoma -97.9% and 3.63%
-85.4% (active) and 19.7% (inactive): HCT-15 colon
2.8% (active) and 65% (inactive): HT29 colon
-69.5% (active) and 46.2% (inactive): SK-MEL-28 melanoma
-33.3% (active) and 12.9% (inactive): UACC-62 melanoma
-80% (active) and 46.6% (inactive): SNB-19 CNS
-83.8% (active) and 39.7% (inactive): U251 CNS

O=c1c(-c2nc(-c3ccccc3)c(-c3ccccc3)[nH]2)coc2ccc(F)cc12
inactive: HCT-15 colon 24.3% | HT29 colon 68.1% | SNB-75 CNS 39% | SNB-19 CNS 38.8% | U251 CNS 47.3% | PC-3 prostate 41.9% | SK-MEL-5 melanoma 47.7% | UACC-62 melanoma 49.9% | LOX IMVI melanoma 65.9% | SK-MEL-28 melanoma 69.6%

CN(C)c1nc(NCCNS(=O)(=O)c2ccc(C3=Nc4c(N)nc(N)nc4NC(c4ccc(C(F)(F)F)cc4)C3)cc2)nc(N2CCOCC2)n1 (stereo not given)
active: HT29 colon 9.6% | LOX IMVI melanoma 0.0978%
inactive: HCT-15 colon 53.6% | SNB-75 CNS 46% | SNB-19 CNS 49% | U251 CNS 26.6% | PC-3 prostate 24.2% | SK-MEL-5 melanoma 25.5% | UACC-62 melanoma 51.5% | SK-MEL-28 melanoma 57.4%

O=C(Nc1nc2ccc([N+](=O)[O-])cc2s1)Nc1ccccc1F
inactive: HCT-15 colon 13.9% | SNB-75 CNS 18.8% | SNB-19 CNS 10.2% | PC-3 prostate 13.9% | UACC-62 melanoma 22.4% | LOX IMVI melanoma 10.5% | SK-MEL-28 melanoma 22%
active: HT29 colon 5.55% | U251 CNS 6.8% | SK-MEL-5 melanoma -51.6%

COc1cc(C2CC(c3ccc(F)cc3)=Nc3c(N)nc(N)nc3N2)ccc1Oc1nc(Nc2ccc(F)cc2)nc(N(C)C)n1 (stereo not given)
inactive: HCT-15 colon 35.7% | HT29 colon 22.1% | SNB-75 CNS 58.3% | SNB-19 CNS 65.1% | U251 CNS 52.9% | PC-3 prostate 27% | UACC-62 melanoma 73.4% | LOX IMVI melanoma 38.5% | SK-MEL-28 melanoma 84.2%
active: SK-MEL-5 melanoma -94.3%

Nc1nnc(CS(=O)(=O)c2ccccc2)s1
inactive: HCT-15 colon 99.9% | HT29 colon 94.6% | SNB-75 CNS 102% | SNB-19 CNS 103% | U251 CNS 95.6% | PC-3 prostate 93% | SK-MEL-5 melanoma 131% | UACC-62 melanoma 91% | LOX IMVI melanoma 84.6% | SK-MEL-28 melanoma 112%

COc1ccc(C(=O)/C=C/c2ccc3c(c2)OCCO3)cc1S(N)(=O)=O
inactive: HCT-15 colon 41.9% | HT29 colon 33.4% | SNB-75 CNS 82.5% | SNB-19 CNS 51.4% | U251 CNS 12.2% | PC-3 prostate 103% | SK-MEL-5 melanoma 99.8% | UACC-62 melanoma 87.9% | LOX IMVI melanoma 23.7% | SK-MEL-28 melanoma 101%

CCN1C(=O)N(CC)C2NNC(Sc3c(C(=O)O)c4ccccc4n(CCC(C)C)c3=O)=NC21 (stereo not given)
active: HCT-15 colon 2.84% | HT29 colon -30% | U251 CNS 2.04% | SK-MEL-5 melanoma 3.73% | LOX IMVI melanoma -41.7%
inactive: SNB-75 CNS 26.1% | SNB-19 CNS 15.5% | PC-3 prostate 26.1% | UACC-62 melanoma 17.9% | SK-MEL-28 melanoma 45.5%

O=C(NC(=S)N1CCN(c2ncnc3c2cnn3-c2ccccc2)CC1)c1ccc(F)cc1
inactive: HCT-15 colon 49.9% | HT29 colon 78% | SNB-75 CNS 53.7% | SNB-19 CNS 84.9% | U251 CNS 85.9% | PC-3 prostate 71.9% | SK-MEL-5 melanoma 56% | UACC-62 melanoma 74.2% | LOX IMVI melanoma 63.4% | SK-MEL-28 melanoma 85.6%

Cc1cc(Cl)ccc1NC(=O)Nc1ccc(-c2ccc3c(c2)NC(=O)/C3=C\c2ccc[nH]2)cc1
inactive: HCT-15 colon 92.6% | HT29 colon 109% | SNB-75 CNS 99.4% | SNB-19 CNS 94.5% | U251 CNS 103% | PC-3 prostate 104% | SK-MEL-5 melanoma 106% | UACC-62 melanoma 98.5% | LOX IMVI melanoma 101% | SK-MEL-28 melanoma 114%

Cn1cc(-c2cc(N)n3nc(-c4c[nH]c5ccc(F)cc45)cc3n2)c2cc(Br)cnc21
inactive: HT29 colon 25.8% | SNB-75 CNS 134% | SNB-19 CNS 98.3% | U251 CNS 22.4% | PC-3 prostate 53.8% | SK-MEL-5 melanoma 78.8% | UACC-62 melanoma 73.7% | SK-MEL-28 melanoma 80%
active: HCT-15 colon -11.7% | LOX IMVI melanoma -56.8%

O=C1CC(c2ccc(I)cc2)OC2C=Cc3ccccc3C12 (stereo not given)
inactive: HCT-15 colon 94.9% | HT29 colon 90.7% | SNB-75 CNS 111% | SNB-19 CNS 101% | U251 CNS 99.5% | PC-3 prostate 101% | SK-MEL-5 melanoma 104% | UACC-62 melanoma 78.9% | LOX IMVI melanoma 99.6% | SK-MEL-28 melanoma 116%

CN1C(=O)/C(=C\C(=O)c2cc3ccccc3oc2=O)c2ccccc21
inactive: HCT-15 colon 39.7% | HT29 colon 93.4% | SNB-75 CNS 96.8% | SNB-19 CNS 78.9% | U251 CNS 42.6% | PC-3 prostate 84.5% | SK-MEL-5 melanoma 92.1% | UACC-62 melanoma 42.6% | LOX IMVI melanoma 58.9% | SK-MEL-28 melanoma 60.8%

COc1ccc(CCC2NCCc3c(Br)c4c(c(OC)c32)OCO4)cc1 (stereo not given)
inactive: SNB-19 CNS 12.1% | PC-3 prostate 26.5%
active: HCT-15 colon 7.93% | HT29 colon 2.11% | SNB-75 CNS -4.42% | U251 CNS 7.13% | SK-MEL-5 melanoma -17% | UACC-62 melanoma -32.5% | LOX IMVI melanoma -27.5% | SK-MEL-28 melanoma 1.12%

Cc1nn(-c2ccccc2)c2nc(C)n(CC(=O)N/N=C/c3cccc([N+](=O)[O-])c3)c(=O)c12
inactive: HCT-15 colon 96.2% | HT29 colon 102% | SNB-75 CNS 79.5% | SNB-19 CNS 77% | U251 CNS 98.3% | PC-3 prostate 80.1% | SK-MEL-5 melanoma 97.6% | UACC-62 melanoma 81.3% | LOX IMVI melanoma 88.8% | SK-MEL-28 melanoma 106%

Cn1cc(-c2cc3nc(-c4cn(C)c5ncc(Br)cc45)cc(N)n3n2)c2cc(F)ccc21
inactive: SNB-75 CNS 24.9% | SNB-19 CNS 58.3% | PC-3 prostate 19.2% | SK-MEL-5 melanoma 40.4% | SK-MEL-28 melanoma 22.6%
active: HCT-15 colon 8.7% | HT29 colon -28.5% | U251 CNS -26.1% | UACC-62 melanoma -7.29% | LOX IMVI melanoma -69.7%

Oc1cncc(-c2ccc3ncnc(N4CCc5cc(F)c(Cl)cc54)c3c2)c1
inactive: HCT-15 colon 66.3% | HT29 colon 57.8% | SNB-75 CNS 25.6% | SNB-19 CNS 38.6% | U251 CNS 39.1% | PC-3 prostate 57.4% | SK-MEL-5 melanoma 78.5% | UACC-62 melanoma 71.8% | LOX IMVI melanoma 38.8% | SK-MEL-28 melanoma 77.6%

O=Cc1cncc(-c2ccc3ncnc(N4CCc5cc(F)c(Cl)cc54)c3c2)c1
active: SNB-75 CNS -12.6%
inactive: HCT-15 colon 18.7% | HT29 colon 56.6% | SNB-19 CNS 49.5% | U251 CNS 48.5% | PC-3 prostate 23.6% | SK-MEL-5 melanoma 19.5% | UACC-62 melanoma 13.4% | LOX IMVI melanoma 20.8% | SK-MEL-28 melanoma 44.2%

CN(C)C(=O)c1cc(-c2ccc3ncnc(N4CCc5cc(F)c(Cl)cc54)c3c2)cnc1N
active: HCT-15 colon -70.8% | HT29 colon -68.6% | SNB-75 CNS -28.8% | SNB-19 CNS -19.8% | U251 CNS -55.7% | PC-3 prostate 0.623% | SK-MEL-5 melanoma -98.9% | UACC-62 melanoma -83.7% | LOX IMVI melanoma -69.3% | SK-MEL-28 melanoma 0.025%

COc1cc(C2C(C(=O)OCc3ccccc3)=C(C)Nc3nc4ccccc4n32)cc(OC)c1OC (stereo not given)
active: SNB-75 CNS -38.3% | UACC-62 melanoma 2.04%
inactive: HCT-15 colon 24.8% | HT29 colon 37.3% | SNB-19 CNS 20.4% | U251 CNS 27% | PC-3 prostate 51.7% | SK-MEL-5 melanoma 17.3% | LOX IMVI melanoma 12.2% | SK-MEL-28 melanoma 33.9%

Cc1ccc(/C=C/C(=O)c2ccc(S(=O)(=O)NCCNc3nc(N(C)C)nc(N4CCOCC4)n3)cc2)cc1
inactive: HCT-15 colon 46.1% | HT29 colon 37.3% | SNB-75 CNS 59.5% | SNB-19 CNS 79.1% | U251 CNS 42.7% | PC-3 prostate 57.4% | SK-MEL-5 melanoma 89% | UACC-62 melanoma 72.6% | LOX IMVI melanoma 42.1% | SK-MEL-28 melanoma 90.7%

CC1=C(C(=O)Nc2ccccc2)C(c2cccc3ccccc23)n2c(nc3ccccc32)N1 (stereo not given)
active: SNB-75 CNS -63%
inactive: HCT-15 colon 64.6% | HT29 colon 40.5% | SNB-19 CNS 20.2% | U251 CNS 25% | PC-3 prostate 31.3% | SK-MEL-5 melanoma 82.6% | UACC-62 melanoma 66.8% | LOX IMVI melanoma 53.5% | SK-MEL-28 melanoma 70%

From PubChem BioAssay (NCI)
